Data: the supplement of paper PMC11732987, “Enantioselective OTUD7B fragment discovery through chemoproteomics screening and high-throughput optimisation” (Communications Chemistry, 2025)

What was measured:
Assay in all cases: log2 ratio of Biotin-Ahx-Ub-VS probe labelling (fragment/DMSO); higher = less target engagement (more negative = stronger competition), active = hit call of the paper (q ≤ 0.05, log2 ratio ≤ -1)
Conditions in all cases: compound concentration: 200 uM; treatment time: 3 h
[1] = biological target: T1, ALG13 (UniProt Q9NP73)
T1 sequence (whole entry): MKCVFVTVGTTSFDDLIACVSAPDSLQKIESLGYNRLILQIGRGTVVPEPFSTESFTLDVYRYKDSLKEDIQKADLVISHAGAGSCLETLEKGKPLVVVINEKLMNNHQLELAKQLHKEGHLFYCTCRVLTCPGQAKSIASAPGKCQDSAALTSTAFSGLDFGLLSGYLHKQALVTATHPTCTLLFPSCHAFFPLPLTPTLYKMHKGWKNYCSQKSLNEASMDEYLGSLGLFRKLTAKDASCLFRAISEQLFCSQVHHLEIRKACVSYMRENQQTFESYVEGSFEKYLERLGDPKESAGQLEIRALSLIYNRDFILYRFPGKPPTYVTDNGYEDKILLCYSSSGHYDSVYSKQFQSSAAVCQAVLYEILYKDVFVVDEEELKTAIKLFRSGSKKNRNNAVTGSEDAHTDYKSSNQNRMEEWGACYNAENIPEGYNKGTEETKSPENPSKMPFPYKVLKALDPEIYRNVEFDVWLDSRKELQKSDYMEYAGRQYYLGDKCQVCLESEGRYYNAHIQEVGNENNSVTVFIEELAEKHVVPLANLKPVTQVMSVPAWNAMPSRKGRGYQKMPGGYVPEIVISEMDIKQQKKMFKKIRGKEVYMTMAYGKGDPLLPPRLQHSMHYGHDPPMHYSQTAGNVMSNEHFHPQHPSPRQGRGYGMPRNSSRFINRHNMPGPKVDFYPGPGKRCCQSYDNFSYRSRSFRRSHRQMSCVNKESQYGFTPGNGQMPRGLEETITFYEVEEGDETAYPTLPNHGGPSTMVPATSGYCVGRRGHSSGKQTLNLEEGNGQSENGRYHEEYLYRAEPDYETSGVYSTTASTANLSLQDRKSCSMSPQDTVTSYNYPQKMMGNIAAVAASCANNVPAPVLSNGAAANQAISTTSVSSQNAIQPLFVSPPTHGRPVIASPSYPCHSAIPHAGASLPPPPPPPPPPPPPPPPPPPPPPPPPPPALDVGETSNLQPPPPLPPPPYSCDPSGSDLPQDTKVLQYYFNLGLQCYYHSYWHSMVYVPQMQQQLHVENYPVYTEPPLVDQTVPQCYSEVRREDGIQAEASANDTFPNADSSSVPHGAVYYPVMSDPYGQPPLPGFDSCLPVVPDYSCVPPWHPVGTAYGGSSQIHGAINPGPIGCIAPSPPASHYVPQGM
Summary of the method: (§1)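 HEK293T lysate (495 µg per sample, in Tris/CHAPS/IGEPAL buffer with protease inhibitors) was treated in triplicate with fragment at 200 µM or with DMSO for 3 h. It was then treated with Biotin-Ahx-Ub-VS (0.5 µM final) for 1 h. Labelled DUBs were NeutrAvidin-enriched, digested with LysC and trypsin, and run by diaPASEF LC-MS/MS. Spectronaut label-free quantities were global-median-normalised. Values are average log2 ratios fragment/DMSO by unpaired t-test, using proteins with ≥2 unique peptides.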

[2] = biological target: ATXN3 (UniProt P54252)
Summary of the method: as §1

[3] = biological target: T2, BAP1 (UniProt Q92560)
T2 sequence (whole entry): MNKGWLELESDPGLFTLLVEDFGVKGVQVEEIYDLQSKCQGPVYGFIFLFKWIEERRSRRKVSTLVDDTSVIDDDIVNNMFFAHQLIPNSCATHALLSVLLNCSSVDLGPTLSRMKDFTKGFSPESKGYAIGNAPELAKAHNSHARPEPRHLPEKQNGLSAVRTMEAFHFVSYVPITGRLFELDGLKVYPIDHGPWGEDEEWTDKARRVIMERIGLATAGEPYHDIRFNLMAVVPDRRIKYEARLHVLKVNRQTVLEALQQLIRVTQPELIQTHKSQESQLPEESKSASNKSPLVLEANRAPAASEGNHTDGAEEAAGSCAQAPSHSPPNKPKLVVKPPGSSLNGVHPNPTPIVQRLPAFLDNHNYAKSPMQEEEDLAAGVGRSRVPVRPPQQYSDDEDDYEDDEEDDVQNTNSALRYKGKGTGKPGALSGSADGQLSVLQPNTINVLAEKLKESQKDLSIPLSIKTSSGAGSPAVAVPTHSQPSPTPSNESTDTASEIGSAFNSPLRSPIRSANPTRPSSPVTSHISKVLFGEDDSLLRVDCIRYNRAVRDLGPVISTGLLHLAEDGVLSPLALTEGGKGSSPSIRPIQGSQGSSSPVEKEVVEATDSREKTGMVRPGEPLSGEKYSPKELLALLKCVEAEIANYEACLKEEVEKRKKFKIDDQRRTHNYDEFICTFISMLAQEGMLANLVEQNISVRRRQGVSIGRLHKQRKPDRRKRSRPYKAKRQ
Summary of the method: as §1

[4] = biological target: EIF3F (UniProt O00303)
Summary of the method: as §1

[5] = biological target: EIF3H (UniProt O15372)
Summary of the method: as §1

[6] = biological target: T3, FAM105A (UniProt Q9NUU6)
T3 sequence (whole entry): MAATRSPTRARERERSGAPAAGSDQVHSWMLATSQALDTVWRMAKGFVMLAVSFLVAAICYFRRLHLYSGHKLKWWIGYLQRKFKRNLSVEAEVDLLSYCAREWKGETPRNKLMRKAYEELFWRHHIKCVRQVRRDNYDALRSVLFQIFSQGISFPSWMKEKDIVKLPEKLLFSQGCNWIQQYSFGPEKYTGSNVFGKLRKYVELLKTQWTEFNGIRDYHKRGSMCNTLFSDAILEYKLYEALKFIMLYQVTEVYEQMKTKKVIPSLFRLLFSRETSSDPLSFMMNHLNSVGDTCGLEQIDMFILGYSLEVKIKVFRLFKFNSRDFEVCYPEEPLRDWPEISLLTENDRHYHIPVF
Summary of the method: as §1

[7] = biological target: OTUB1 (UniProt Q96FW1)
Summary of the method: as §1

[8] = biological target: T4, OTUD4 (UniProt Q01804)
T4 sequence (whole entry): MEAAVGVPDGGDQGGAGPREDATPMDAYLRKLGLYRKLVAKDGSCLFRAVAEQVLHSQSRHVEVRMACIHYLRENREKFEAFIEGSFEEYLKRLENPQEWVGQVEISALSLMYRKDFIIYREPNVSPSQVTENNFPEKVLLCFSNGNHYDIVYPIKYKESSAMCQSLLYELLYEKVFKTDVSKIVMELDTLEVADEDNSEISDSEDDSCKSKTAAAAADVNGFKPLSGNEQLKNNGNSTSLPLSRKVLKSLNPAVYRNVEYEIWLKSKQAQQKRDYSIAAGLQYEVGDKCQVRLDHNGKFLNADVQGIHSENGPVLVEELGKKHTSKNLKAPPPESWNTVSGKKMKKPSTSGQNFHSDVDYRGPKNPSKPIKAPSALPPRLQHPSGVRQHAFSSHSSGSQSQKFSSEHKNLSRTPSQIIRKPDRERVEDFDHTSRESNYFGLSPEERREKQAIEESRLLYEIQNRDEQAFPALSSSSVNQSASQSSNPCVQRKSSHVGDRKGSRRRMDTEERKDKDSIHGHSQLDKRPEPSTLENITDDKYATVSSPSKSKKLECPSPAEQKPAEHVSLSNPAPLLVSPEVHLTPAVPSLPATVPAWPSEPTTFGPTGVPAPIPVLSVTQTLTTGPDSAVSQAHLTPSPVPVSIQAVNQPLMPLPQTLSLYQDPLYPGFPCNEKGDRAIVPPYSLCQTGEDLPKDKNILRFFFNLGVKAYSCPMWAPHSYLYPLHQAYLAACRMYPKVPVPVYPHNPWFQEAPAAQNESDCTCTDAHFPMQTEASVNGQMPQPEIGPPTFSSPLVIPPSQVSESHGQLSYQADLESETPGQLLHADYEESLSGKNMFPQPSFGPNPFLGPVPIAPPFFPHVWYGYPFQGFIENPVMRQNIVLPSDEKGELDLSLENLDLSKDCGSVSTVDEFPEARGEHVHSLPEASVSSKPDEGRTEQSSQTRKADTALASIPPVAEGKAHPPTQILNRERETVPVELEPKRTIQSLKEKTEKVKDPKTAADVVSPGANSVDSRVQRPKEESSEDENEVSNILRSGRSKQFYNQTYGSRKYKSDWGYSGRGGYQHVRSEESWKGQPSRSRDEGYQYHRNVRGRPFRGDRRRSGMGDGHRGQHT
Summary of the method: as §1

[9] = biological target: T5, OTUD5 (UniProt Q96G74)
T5 sequence (whole entry): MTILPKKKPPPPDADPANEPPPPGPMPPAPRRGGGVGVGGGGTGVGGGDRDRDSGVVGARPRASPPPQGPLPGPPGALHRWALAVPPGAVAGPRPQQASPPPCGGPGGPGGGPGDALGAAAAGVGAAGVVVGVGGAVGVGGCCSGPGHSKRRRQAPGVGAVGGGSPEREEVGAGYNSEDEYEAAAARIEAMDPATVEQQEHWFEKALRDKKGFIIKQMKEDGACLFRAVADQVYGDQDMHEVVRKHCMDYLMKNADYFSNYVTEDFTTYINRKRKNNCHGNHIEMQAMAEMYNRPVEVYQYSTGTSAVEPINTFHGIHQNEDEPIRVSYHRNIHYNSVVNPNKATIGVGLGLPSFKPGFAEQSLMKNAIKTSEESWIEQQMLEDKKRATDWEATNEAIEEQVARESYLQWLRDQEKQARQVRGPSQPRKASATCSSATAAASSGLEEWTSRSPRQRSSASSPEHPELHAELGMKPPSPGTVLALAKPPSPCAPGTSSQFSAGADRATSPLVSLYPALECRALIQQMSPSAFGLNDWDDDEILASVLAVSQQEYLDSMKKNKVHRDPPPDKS
Summary of the method: as §1

Measured: log2 ratio of Biotin-Ahx-Ub-VS probe labelling

Chain of OTUB1 (Q96FW1 whole entry): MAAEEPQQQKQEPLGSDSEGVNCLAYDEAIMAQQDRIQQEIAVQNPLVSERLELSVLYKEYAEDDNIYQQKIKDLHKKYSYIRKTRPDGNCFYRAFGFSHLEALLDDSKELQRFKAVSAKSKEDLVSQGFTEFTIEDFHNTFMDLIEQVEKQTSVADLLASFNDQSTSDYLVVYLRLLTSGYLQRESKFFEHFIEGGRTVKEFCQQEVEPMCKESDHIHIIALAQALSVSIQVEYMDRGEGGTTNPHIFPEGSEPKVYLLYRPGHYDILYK
Chain of EIF3F (O00303 whole entry): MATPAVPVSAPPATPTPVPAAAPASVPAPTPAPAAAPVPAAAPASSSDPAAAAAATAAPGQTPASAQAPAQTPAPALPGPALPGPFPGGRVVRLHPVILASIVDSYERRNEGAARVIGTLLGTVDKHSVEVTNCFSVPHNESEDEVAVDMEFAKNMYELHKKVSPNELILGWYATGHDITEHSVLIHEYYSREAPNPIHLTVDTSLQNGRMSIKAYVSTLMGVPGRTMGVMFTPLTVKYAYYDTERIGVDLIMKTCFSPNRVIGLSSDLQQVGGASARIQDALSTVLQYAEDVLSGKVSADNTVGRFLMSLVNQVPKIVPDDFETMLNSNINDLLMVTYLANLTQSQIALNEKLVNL
Chain of EIF3H (O15372 whole entry): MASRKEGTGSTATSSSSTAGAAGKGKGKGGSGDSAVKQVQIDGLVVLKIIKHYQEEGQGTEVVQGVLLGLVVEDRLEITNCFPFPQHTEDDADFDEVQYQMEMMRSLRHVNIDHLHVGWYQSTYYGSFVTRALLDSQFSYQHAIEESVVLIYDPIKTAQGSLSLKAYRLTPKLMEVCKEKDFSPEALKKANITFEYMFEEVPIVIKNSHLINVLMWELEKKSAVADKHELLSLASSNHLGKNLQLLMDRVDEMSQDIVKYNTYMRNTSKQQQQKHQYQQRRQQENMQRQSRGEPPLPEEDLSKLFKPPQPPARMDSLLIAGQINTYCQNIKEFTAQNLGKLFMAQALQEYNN
Chain of ATXN3 (P54252 whole entry): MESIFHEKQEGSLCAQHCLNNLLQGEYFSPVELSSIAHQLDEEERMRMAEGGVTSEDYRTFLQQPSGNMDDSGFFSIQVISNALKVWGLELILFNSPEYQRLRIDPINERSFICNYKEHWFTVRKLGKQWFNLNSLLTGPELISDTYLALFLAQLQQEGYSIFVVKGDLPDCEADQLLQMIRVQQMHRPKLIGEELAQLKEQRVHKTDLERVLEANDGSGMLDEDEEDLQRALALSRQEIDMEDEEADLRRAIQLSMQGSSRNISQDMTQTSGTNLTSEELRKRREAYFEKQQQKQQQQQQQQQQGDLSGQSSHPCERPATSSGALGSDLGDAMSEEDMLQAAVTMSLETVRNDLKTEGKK

Cc1n[nH]c(=O)c2c(NC(=O)CCl)oc(C)c12
inactive: [1] 0.211 | [2] 0.117 | [3] 0.169 | [4] 0.173 | [5] 0.156 | [6] -0.0353 | [7] 0.329 | [8] 0.0677 | [9] -0.187
